The text below walks through data of PubChem BioAssay (Tox21).

A short description of test [1]: qHTS assay to identify small molecule agonists of the sonic hedgehog signaling (Shh) pathway (AID 1259368; calls by dose curve;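 further: NIH/3T3-derived 3T3Gli1-Luc cells carrying a stable Gli1-driven firefly luciferase reporter; series mostly up to about 92 µM; nearly all actives have a fitted effect of over 15% in size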). Summed up:
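3T3Gli1-Luc (NIH/3T3 clone, stable Gli1-Luc); 4 hr pre-incubation, then cpd in DMSO 24 hr, 37 C/5% CO2; luciferase reagent 30 min RT; luminescence.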
(In general: In qHTS, concentration-response curves come from the screen itself.)

For test [2], the target named is Estrogen receptor beta (Homo sapiens) (UniProt Q92731). Briefly: qHTS assay to identify small molecule agonists of the estrogen receptor beta (ER-beta) signaling pathway (AID 1259377; active means well fitted activation curve with a large enough effect in the signal ratio in the repeat runs, not every such curve was filed as active; the % refers to the signal ratio). Summed up: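 Agonist mode cell assay in GripTite HEK293T cells expressing an ER-beta fusion that drives beta-lactamase from an Upstream Activator Sequence; 16 hr compound exposure at 37C, then 2 h LiveBLAzer B/G FRET substrate at room temperature, fluorescence read-out.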
Sequence of Estrogen receptor beta (Homo sapiens) (Q92731 whole entry, looked up, the tested form may be a part): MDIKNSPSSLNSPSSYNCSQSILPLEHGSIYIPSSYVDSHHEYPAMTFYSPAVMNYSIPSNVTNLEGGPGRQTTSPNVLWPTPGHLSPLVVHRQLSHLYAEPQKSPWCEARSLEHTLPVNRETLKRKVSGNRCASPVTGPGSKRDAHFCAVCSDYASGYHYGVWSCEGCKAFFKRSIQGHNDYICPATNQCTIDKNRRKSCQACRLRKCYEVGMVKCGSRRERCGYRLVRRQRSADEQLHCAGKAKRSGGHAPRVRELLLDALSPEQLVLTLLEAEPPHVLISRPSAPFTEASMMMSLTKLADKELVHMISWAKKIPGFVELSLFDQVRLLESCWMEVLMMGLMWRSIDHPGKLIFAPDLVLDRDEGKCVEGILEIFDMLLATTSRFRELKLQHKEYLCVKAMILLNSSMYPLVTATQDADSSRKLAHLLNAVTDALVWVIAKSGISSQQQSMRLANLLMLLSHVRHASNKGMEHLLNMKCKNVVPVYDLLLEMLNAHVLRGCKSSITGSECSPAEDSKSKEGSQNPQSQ

For test [3] the target is unchanged. Briefly: qHTS assay to identify small molecule antagonists of the estrogen receptor beta (ER-beta) signaling pathway (AID 1259378; active means well fitted inhibition curve with a large enough effect in the signal ratio in the repeat runs, not every such curve was filed as active; the % refers to the signal ratio). Summed up: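 ER-beta-UAS-bla HEK293T cells in 2% charcoal-stripped FBS medium treated with compound plus 1nM final 17-beta-estradiol for 16 hr at 37C. Beta-lactamase reporter read by FRET substrate fluorescence after 2 hours at room temperature.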

Test [4] in a line: qHTS assay to identify small molecule agonists of the androgen receptor (AR) signaling pathway in the presence of an antagonist - cell viability counter screen (AID 1259379).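 Further: MDA-kb2 human breast cancer cells carrying an MMTV luciferase reporter; series mostly up to about 92 µM; nearly all actives have a fitted effect of over 25% in size.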 The method in brief:
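Cells: MDA-kb2 (MMTV-luc, AR and GR elements), 3,000/well, 5 hr settle. Added: nilutamide 3.0uM final, then compounds (15 conc.). Incubation: 16 hr, 37C, no CO2. Read-out: CellTiter-Fluor, 1 hr, fluorescence.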

The nature of test [5]: qHTS assay to identify small molecule agonists of the estrogen receptor beta (ER-beta) signaling pathway - cell viability counter screen (AID 1259380). Further: nearly all actives have a fitted effect of over 30% in size. Summed up: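 HEK293T ER-beta-UAS-bla; 2% CS-FBS; 6 hr pre-plate, 16 hr cpd at 37C/5% CO2; LiveBLAzer read first, then CellTiter-Glo 30 min RT, luminescence.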
For test [6], the target named is Androgen receptor (Homo sapiens) (UniProt P10275). The test can be described thus: qHTS assay to identify small molecule agonists of the androgen receptor (AR) signaling pathway in the presence of an antagonist (AID 1259381; calls by dose curve; further: nearly all actives have a fitted effect of over 15% in size). Summed up: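 MDA-kb2 cells, 3,000/well, rested 5hr at 37C/0% CO2 → nilutamide 3.0uM final or buffer → compounds, 15 conc. → 16hr at 37C → ONE-Glo, 30min RT → luminescence.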
Sequence of Androgen receptor (Homo sapiens) (P10275 whole entry, looked up): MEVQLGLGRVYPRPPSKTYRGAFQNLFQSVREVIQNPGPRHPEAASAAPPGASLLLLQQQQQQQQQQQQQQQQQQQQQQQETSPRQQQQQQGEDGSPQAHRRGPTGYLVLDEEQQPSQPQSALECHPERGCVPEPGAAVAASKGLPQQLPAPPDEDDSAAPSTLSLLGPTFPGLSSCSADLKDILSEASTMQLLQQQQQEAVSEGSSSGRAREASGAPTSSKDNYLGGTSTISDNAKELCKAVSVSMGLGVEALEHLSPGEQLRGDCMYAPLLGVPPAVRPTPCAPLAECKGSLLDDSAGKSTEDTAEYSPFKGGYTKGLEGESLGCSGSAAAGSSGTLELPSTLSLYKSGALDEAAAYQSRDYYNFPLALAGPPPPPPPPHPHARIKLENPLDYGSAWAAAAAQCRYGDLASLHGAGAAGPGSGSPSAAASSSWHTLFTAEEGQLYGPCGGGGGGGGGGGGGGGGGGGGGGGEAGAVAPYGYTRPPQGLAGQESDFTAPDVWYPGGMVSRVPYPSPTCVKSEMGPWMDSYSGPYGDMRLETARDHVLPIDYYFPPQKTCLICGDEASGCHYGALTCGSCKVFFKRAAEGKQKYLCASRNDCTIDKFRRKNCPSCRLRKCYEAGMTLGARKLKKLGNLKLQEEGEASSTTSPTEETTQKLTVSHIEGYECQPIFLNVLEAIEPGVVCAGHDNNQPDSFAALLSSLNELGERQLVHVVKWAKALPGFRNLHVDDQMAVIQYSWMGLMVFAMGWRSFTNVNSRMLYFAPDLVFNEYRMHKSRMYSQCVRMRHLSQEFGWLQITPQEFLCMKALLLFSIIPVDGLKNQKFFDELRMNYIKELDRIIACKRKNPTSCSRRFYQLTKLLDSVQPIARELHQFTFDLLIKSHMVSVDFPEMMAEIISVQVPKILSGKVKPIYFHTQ

Test [7] in a line: qHTS assay to identify small molecule antagonists of the estrogen receptor beta (ER-beta) signaling pathway - cell viability counter screen (AID 1259382). Further: series mostly up to about 92 µM; nearly all actives have a fitted effect of over 55% in size. Summed up:
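Cells: ER-beta-UAS-bla HEK293T, 2,000/well, 2% CS-FBS, 6 hr settle. Cpd + E2 (1nM final), 16 hr, 37C/5% CO2. Bla FRET substrate 2 hr RT, then CellTiter-Glo 30 min RT, luminescence.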

For test [8], the target named is Estrogen receptor (Homo sapiens) (UniProt P03372). The test can be described thus: qHTS assay to identify small molecule agonists of the estrogen receptor alpha (ER-alpha) signaling pathway in the presence of an antagonist (AID 1259383; calls by dose curve; further: top concentration of the series differs between compounds; nearly all actives have a fitted effect of over 15% in size). Summed up:
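VM7Luc4E2, endog. ER-alpha + 4×ERE-luc; charcoal-stripped FBS, phenol red-free, 5 d; 24hr plating; +10.0nM ICI-182,780 (final); cpds 15 conc, 22hr, 37C/5% CO2; ONE-Glo luminescence.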

Test [9] is described as follows: qHTS assay to identify small molecule agonists or antagonists of the thyroid stimulating hormone receptor (TSHR) signaling pathway - wild type cell line counter screen (AID 1259384; calls by dose curve). The method in brief: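 Wild-type Hek293 cells, 800/well, 18 h at 37C, then compound with Ro20-1724 for 30 min RT. cAMP by HTRF (cAMP-d2/anti-cAMP cryptate), 1 h RT, fluorescence read. 15 concentrations, triplicates.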

Test [10] addresses Thyrotropin receptor (Homo sapiens) (UniProt P16473). Briefly: qHTS assay to identify small molecule antagonists of the thyroid stimulating hormone receptor (TSHR) signaling pathway (AID 1259385; calls by dose curve; further: nearly all actives have a fitted effect of over 20% in size). The method in brief: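 TSHR-HEK293 cells (800/well) plated 18 h, then compounds with Ro20-1724 and TSH at 1.5 ng/mL final, 30 min at room temperature. cAMP quantified by HTRF (cAMP-d2/anti-cAMP-cryptate, 1 h); 15 concentrations in triplicate.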

Test [11] is described as follows: qHTS assay to identify small molecule agonists of the estrogen receptor alpha (ER-alpha) signaling pathway in the presence of an antagonist - cell viability counter screen (AID 1259386).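 Further: cells exposed to compounds for 22 h at 37 °C before the viability read; nearly all actives have a fitted effect of over 30% in size.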 Further: potency means the concentration at half of the fitted maximal effect. On activity change, negative = cytotoxicity: series mostly up to about 92 µM. Summed up: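 VM7Luc4E2, stripped-serum pre-culture 5 d; 24hr plating; +ICI-182,780 10.0nM final; cpds 15 conc, 22hr, 37C/5% CO2; CellTiter-Fluor added at 21hr, fluorescence 1hr later.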

For test [12], the target named is Progesterone receptor (Homo sapiens) (UniProt P06401). Briefly: qHTS assay to identify small molecule agonists of the progesterone receptor (PR) signaling pathway (AID 1346784; calls by dose curve; further: nearly all actives have a fitted effect of over 30% in size). Summed up:
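Cells (PR-UAS-bla HEK 293T, GripTite) were plated in assay medium containing 2% charcoal-stripped FBS and incubated 6 hr. Test compounds in DMSO were added for 16 hr at 37C. FRET substrate was then loaded for 2 hr at room temperature before fluorescence reading.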

Test [13] has the same target. The test can be described thus: qHTS assay to identify small molecule antagonists of the progesterone receptor (PR) signaling pathway (AID 1346795; active means well fitted inhibition curve with a large enough effect in the signal ratio in the repeat runs, not every such curve was filed as active; the % refers to the signal ratio). Summed up:
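Antagonist mode: compounds tested against 1 nM (final) promegestone stimulation in HEK293T cells expressing PR-UAS-bla reporter, 16 hr at 37C, 5% CO2; beta-lactamase activity detected via B/G FRET substrate after 2 hr at room temperature.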

Test [14] is described as follows: qHTS assay to identify small molecule antagonists of the progesterone receptor (PR) signaling pathway - cell viability counter screen (AID 1346798). Further: series mostly up to about 92 µM; nearly all actives have a fitted effect of over 50% in size. The method in brief:
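Counter screen for cytotoxicity: viability of PR-UAS-bla HEK293T cells was measured with CellTiter-Glo luminescence following 16 hr compound exposure in the presence of R5020.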

Test [15] can be described thus: qHTS assay to identify small molecule agonists of the progesterone receptor (PR) signaling pathway - cell viability counter screen (AID 1346799; calls by dose curve; further: nearly all actives have a fitted effect of over 45% in size). The method in brief: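 Cells (PR-UAS-bla HEK293T) are plated at 3,000/well in 2% charcoal-stripped FBS medium, rested 6 hr, dosed and incubated 16 hr at 37C. CellTiter-Glo is then added and luminescence measured after 30 min at room temperature.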

The nature of test [16]: qHTS assay to identify small molecule antagonists of the TGF-beta/Smad signaling pathway - cell viability counter screen (AID 1346824). Further: nearly all actives have a fitted effect of over 50% in size. The method in brief: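 SBE-bla HEK 293T cells, incubated overnight, then compound plus 0.25 ng/mL TGF-beta1 (stock added) for 5 hr at 37 C. Viability was read in the same wells by CellTiter-Glo luminescence after 30 min at room temperature.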

Test [17] can be described thus: qHTS assay to identify small molecule agonists of the TGF-beta/Smad signaling pathway - cell viability counter screen (AID 1346829). Further: top concentration of the series differs between compounds; nearly all actives have a fitted effect of over 45% in size. Summed up: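 Compound-treated SBE-bla HEK 293T cells (5 hr, 37 C) were assessed for viability with CellTiter-Glo in parallel with the reporter read.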
A short description of test [18]: qHTS assay to identify small molecule agonists of the TGF-beta/Smad signaling pathway (AID 1346859; active means well fitted activation curve with a large enough effect in the signal ratio in the repeat runs, not every such curve was filed as active; the % refers to the signal ratio; further: series mostly up to about 77 µM). Summed up: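 Reporter line: HEK 293T with stably integrated SBE-controlled beta-lactamase. Compound exposure lasts 5 hr at 37 C and 5% CO2; substrate loading follows for 2 hr at room temperature, with emission read at 460 and 530 nm.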
The target of test [19] is Thyrotropin-releasing hormone receptor (Homo sapiens) (UniProt P34981). Briefly: qHTS assay to identify small molecule antagonists of the thyrotropin-releasing hormone receptor (TRHR) signaling pathway (AID 1346877; active means well fitted inhibition curve with a large enough effect in the repeat runs, not every such curve was filed as active; further: series mostly up to about 51 µM). The method in brief:
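Intracellular calcium fluorescence, read kinetically every second over 3 min, reports TRH-evoked signalling in HEK293 cells carrying TRHR. Test compounds were added 5 min ahead of a 1 nM TRH challenge.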

Test [20] in a line: qHTS assay to identify small molecule antagonists of the sonic hedgehog signaling (Shh) pathway (AID 1259369; calls by dose curve; further: nearly all actives have a fitted effect of over 45% in size; further: potency means the concentration at half of the fitted maximal effect). Summed up: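 3T3Gli1-Luc, conditioned-medium-stimulated, 24hr cpd, 37C/5% CO2; Gli1-driven firefly Luc luminescence after 30min RT with luciferase reagent. Cells plated 4hr before cpd.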

Each structure is given as a SMILES string. Values without a mark were called inactive. Records with an inconclusive call do not appear. Active and inactive are the calls of the source. Unless noted, the call rests on the fitted dose curve; in most records, active means well fitted curve in the direction sought with a large enough effect in the repeat runs; inconclusive means weak or mixed curves; inactive means no such curve, though single readings can be large; an effect the other way counts as inactive or inconclusive.
On the % scale 0 is the no-effect control and ±100 the full control effect.

Sequence of Progesterone receptor (Homo sapiens) (P06401 whole entry, looked up): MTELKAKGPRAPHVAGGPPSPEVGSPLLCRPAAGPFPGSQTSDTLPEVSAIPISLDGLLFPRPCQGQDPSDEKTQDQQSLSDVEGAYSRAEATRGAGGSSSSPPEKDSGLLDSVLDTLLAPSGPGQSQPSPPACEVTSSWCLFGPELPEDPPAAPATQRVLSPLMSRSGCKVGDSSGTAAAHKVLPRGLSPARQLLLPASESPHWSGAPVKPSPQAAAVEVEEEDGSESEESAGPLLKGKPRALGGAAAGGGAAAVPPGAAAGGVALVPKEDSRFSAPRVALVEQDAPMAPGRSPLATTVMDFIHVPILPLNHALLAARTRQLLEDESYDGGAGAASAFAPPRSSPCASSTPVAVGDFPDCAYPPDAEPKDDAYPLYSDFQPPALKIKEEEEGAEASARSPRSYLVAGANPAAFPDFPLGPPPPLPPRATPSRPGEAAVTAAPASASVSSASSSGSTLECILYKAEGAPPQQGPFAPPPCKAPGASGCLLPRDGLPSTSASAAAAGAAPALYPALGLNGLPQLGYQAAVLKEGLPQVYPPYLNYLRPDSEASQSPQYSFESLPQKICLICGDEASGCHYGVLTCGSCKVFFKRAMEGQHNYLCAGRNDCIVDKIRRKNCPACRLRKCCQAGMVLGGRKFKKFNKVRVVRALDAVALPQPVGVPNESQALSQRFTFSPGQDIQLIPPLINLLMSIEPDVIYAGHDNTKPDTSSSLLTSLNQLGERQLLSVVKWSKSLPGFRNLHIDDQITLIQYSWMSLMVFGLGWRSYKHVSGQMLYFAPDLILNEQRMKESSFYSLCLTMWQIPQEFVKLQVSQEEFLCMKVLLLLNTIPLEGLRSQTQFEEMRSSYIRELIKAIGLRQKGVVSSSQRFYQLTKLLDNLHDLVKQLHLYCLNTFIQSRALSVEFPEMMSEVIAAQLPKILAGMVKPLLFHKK
Sequence of Estrogen receptor (Homo sapiens) (P03372 whole entry, looked up): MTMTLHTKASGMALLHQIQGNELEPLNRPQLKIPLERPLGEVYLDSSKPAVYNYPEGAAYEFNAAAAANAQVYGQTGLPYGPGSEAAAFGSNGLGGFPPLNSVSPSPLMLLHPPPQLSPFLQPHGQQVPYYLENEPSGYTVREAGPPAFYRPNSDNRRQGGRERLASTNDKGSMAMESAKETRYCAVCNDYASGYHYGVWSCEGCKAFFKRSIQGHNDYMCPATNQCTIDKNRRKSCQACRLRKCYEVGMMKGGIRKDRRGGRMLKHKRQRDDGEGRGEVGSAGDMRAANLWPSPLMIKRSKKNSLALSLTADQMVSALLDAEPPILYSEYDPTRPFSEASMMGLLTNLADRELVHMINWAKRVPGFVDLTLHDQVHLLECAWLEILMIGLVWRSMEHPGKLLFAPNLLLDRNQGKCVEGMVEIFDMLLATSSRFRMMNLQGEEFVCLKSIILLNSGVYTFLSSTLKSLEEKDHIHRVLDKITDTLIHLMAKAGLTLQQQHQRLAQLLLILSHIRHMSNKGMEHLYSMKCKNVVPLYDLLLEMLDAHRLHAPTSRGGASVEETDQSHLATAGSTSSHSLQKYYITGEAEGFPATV
Sequence of Thyrotropin-releasing hormone receptor (Homo sapiens) (P34981 whole entry, looked up): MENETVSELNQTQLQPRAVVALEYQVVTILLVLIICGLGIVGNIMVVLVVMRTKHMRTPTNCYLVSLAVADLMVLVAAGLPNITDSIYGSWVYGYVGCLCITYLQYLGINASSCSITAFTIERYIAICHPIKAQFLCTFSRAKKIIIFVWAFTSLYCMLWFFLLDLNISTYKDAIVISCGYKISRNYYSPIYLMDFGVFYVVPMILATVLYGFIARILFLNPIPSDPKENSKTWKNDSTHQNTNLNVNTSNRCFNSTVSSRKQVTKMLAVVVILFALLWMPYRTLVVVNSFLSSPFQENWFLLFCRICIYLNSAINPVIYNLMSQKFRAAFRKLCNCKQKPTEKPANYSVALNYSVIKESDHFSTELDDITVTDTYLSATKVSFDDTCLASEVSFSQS
Sequence of Thyrotropin receptor (Homo sapiens) (P16473 whole entry, looked up): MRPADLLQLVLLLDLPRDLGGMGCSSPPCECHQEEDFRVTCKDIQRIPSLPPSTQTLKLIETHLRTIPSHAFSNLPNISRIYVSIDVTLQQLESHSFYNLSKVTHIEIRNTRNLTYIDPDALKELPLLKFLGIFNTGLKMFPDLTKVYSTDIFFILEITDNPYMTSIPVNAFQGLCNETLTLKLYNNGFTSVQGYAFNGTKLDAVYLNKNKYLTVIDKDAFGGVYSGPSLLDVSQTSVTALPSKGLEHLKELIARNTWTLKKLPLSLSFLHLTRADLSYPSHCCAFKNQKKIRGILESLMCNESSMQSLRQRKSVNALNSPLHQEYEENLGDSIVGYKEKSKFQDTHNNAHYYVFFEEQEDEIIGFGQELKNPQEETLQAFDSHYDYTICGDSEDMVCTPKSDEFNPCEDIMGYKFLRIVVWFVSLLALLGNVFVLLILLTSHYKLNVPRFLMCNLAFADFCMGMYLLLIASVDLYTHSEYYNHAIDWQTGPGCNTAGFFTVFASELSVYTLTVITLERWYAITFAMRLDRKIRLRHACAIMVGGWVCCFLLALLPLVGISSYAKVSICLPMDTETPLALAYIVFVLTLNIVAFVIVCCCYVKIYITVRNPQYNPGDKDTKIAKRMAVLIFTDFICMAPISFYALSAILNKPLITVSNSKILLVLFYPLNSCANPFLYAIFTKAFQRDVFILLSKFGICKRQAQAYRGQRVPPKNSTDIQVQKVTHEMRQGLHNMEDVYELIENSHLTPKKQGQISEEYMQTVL

For `O=C(NCCc1c[nH]c2ccccc12)c1cccnc1`, the molecule was called inactive in test [1], in [3], in test [7], in [8], in [9] and in test [10]. In addition, the result in test [16], in [17], in test [18] and in [19] was inactive. Also, the Potency result in test [2], in [4], in test [5], in test [6], in test [11] and in test [12] was “inactive” throughout. In addition, the Potency result in test [13], in [14] and in test [15] was “inactive” in each case.

Consider `CCCCCCN`, for which the molecule was called inactive in [1], in test [7], in [8], in test [9], in [10] and in test [16]. The molecule was classed as inactive in test [17], in test [18] and in test [19]. Besides, the Potency in test [20] is 61.1 µM (active). The Potency entry in test [5], in test [11], in [12], in test [13], in [14] and in test [15] was “inactive” throughout.

With `CNS(=O)(=O)CCc1ccc2[nH]cc(C3CCN(C)CC3)c2c1`, the result in [1], in test [3], in test [7], in test [8], in [9] and in test [10] was inactive. Also, the outcome in test [16], in test [17], in test [18] and in test [19] was inactive. The Potency result in test [2], in [4], in [5], in test [11], in test [12] and in test [13] was “inactive” in each case. The Potency entry in [14] and in test [15] was “inactive” throughout.

Consider `CC(=O)NCCCCCC(=O)O`, for which the outcome in test [1], in test [3], in test [7], in test [8], in test [9] and in [16] was inactive. Also, the result in [17], in test [18] and in [19] was inactive. Besides, the Potency result in test [2], in test [4], in test [5], in test [12], in test [13] and in [14] was “inactive” in each case. The Potency result in [15] was “inactive”.

Turning to `O=C1CC(c2ccc(Cl)cc2)CC(=O)N1`, the result in [1], in test [3], in test [7], in test [8], in [9] and in [10] was inactive. In addition, the call in test [16], in [17], in test [18] and in test [19] was inactive. Besides, the Potency result in [2], in test [4], in test [5], in [11], in test [12] and in [13] was “inactive” throughout. For the same molecule, the Potency entry in [14] and in [15] was “inactive” each time.

Take `Nc1ccc2cc(S(=O)(=O)O)cc(O)c2c1`: the result in [1], in [7], in [8], in test [16], in test [17] and in test [19] was inactive. In addition, the Potency result in test [20], in test [5], in test [6], in [12], in [13] and in test [14] was “inactive” each time. Further, the Potency result in [15] is “inactive”. In addition, the Potency in test [11] is 48.3 µM (active).

For the molecule `Cc1nc2n(c(=O)c1CCN1CCC(c3noc4cc(F)ccc34)CC1)CCC[C@H]2O`, the activity change in test [1] was -0.0213% [at 18.9 µM]. For the same molecule, the activation in [2] was 1.63% [at 19 µM]; in test [8], 0% [at 19 µM]; in [12] it was -1.98% [at 19 µM]; in test [18], 0.469% [at 15.8 µM]. Also, the activity, negative = inhibition in test [3] was 0.444% [at 19 µM]; in test [19] it was -5.29% [at 10.5 µM]. Further, the activity change, negative = cytotoxicity in [4] is -2.37% [at 19 µM]; in test [5] it was -7.67% [at 19 µM]; in test [7], 1.75% [at 19 µM]; in test [11], -2.18% [at 19 µM]; in [14] it was -12.9% [at 18.9 µM]; in test [15] it was -13.8% [at 19 µM]. Further, the activity change, negative = cytotoxicity in test [17] is -1.25% [at 15.8 µM]. The cAMP activity change in test [9] is -2.33% [at 18.9 µM]. In addition, the activity change, negative = inhibition in [10] is -7.26% [at 19 µM]; in test [13], 1.27% [at 18.9 µM]. Besides, in test [16], the viability change, negative = cytotoxic is 1.49% [at 15.8 µM].
